For eight molecules, growth results are on record in PubChem BioAssay (NCI).

Assay in all cases: NCI-60 one-dose screen, 48 h (100 = growth as untreated, 0 = no growth, -100 = all killed)
Conditions in all cases: 10 µM unless noted

In assay [1] the test system is DU-145 prostate.
Assay [2] has as its system K-562 leukemia.
For assay [3], the system named is MALME-3M melanoma.
The test system of assay [4] is MDA-MB-231 breast.
Assay [5] relates to RXF 393 renal.
Assay [6] deals with SF-268 CNS.
For assay [7], the system named is SF-295 CNS.
In assay [8] the test system is SF-539 CNS.
Assay [9] concerns UACC-257 melanoma.
Assay [10] concerns M14 melanoma.
For assay [11], the system named is HCT-15 colon.
In assay [12] the test system is HT29 colon.
Assay [13] deals with SNB-75 CNS.
Assay [14] has as its system SNB-19 CNS.
The subject of assay [15] is U251 CNS.
Assay [16] deals with PC-3 prostate.
In assay [17] the test system is SK-MEL-5 melanoma.
Assay [18] concerns UACC-62 melanoma.
The subject of assay [19] is LOX IMVI melanoma.
In assay [20] the test system is SK-MEL-28 melanoma.

SMILES strings stand for the structures. This is part of a sample that, as a whole, favours compounds with a hit. Of some 83,000 tested, about 20% had one in any assay.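 Cell lines were cultured in 96-well plates, exposed to a single compound concentration, and assessed for percent growth 48 hours later.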 A number with no mark means an inactive call. Active and inactive are the calls of the source. The calls were made as follows: active = growth percent below 10; inactive = the rest.

For the molecule `Clc1ccc2[nH]cc(-c3nn4cc(-c5cccnc5)nc4s3)c2c1`, the growth in assay [1] was 107%; in assay [2], 94.7%; in assay [3] it was 90.6%; in assay [4] it was 71.7%; in assay [5] it was 113%; in [6], 107%. Besides, the growth is 96.7% in [7]; 95.6% in assay [8]; 109% in [9]; 99.2% in [10]; 95.1% in assay [11]; 98.7% in assay [12]. In addition, the growth in assay [13] is 90.5%; in assay [14], 100%; in assay [15] it was 93.8%; in [16] it was 88.6%; in assay [17], 96.2%; in assay [18], 90.1%. The growth was 123% in assay [19] and 101% in assay [20].

For the molecule `Cc1ccc2c(n1)C(=O)C(Cl)=C(Nc1ccc(C(F)(F)F)cc1)C2=O`, the growth in assay [1] is 105%; in [2], 7.13% (active); in assay [3], -49.6% (active); in assay [4], 76.4%; in [5] it was -15.7% (active); in assay [6], 97.7%. Also, the growth in assay [7] was 112%; in [8], 101%; in assay [9], 35.6%; in assay [10], 28.6%; in assay [11], -58.6% (active); in assay [12] it was 96.8%. For the same molecule, the growth in assay [13] is 115%; in assay [14] it was 97.5%; in [15] it was 91.5%; in [16] it was 72.4%; in [17], 95.3%; in assay [18] it was 96.6%. Also, the results for the growth in [19] and in assay [20] were -57.1% (active) and 51%, respectively.

As for `Cc1ccc2c(n1)C(=O)C(Cl)=C(Nc1ccc(C)c(C)c1)C2=O`, the growth in assay [1] was 6.17% (active); in assay [2], 4.14% (active); in [3] it was 85.4%; in assay [4] it was 49.3%; in assay [5], 85.7%; in [6], 79.1%. For the same molecule, the growth in assay [7] is 44.7%; in assay [8], 59.9%; in assay [9], 16%; in assay [10], 42.5%; in [11], 23.6%; in assay [12], 103%. Besides, the growth in assay [13] was 87.6%; in [14], 56.2%; in assay [15], 71.8%; in assay [16] it was 45.3%; in assay [17], 6.91% (active); in assay [18], 49.3%. Moreover, the growth is 0.982% (active) in [19] and 58.3% in [20].

On to `O=C(CSc1nc2ccccc2c(=O)n1-c1ccccc1)N/N=C/c1ccc(Oc2ccc(Br)cc2)cc1`, for which the growth in [1] is 38.3%; in assay [2] it was 62.5%; in [3], 54.9%; in [4], 50.9%; in assay [5] it was 62.2%; in assay [6], 84.3%. Moreover, the growth in [7] was 83.7%; in assay [8] it was 68.7%; in assay [9] it was 93.7%; in assay [10], 56.3%; in [11] it was 63.7%; in assay [12] it was 38.2%. For the same molecule, the growth in assay [13] was 57.8%; in assay [14] it was 39.9%; in assay [15] it was 21.5%; in [16], 71.8%; in assay [17], 59.1%; in assay [18], 68.8%. In addition, the growth in assay [19] was 21%; in [20], 70.9%.

For the molecule `CC(=O)C1=C(C)NC(NNc2ccccc2)=NC1c1ccc([N+](=O)[O-])cc1` (stereo not given), the growth in assay [1] is 99.4%; in assay [2], 49%; in assay [3], 116%; in [4] it was 88.1%; in assay [5], 102%; in assay [6], 80.7%. For the same molecule, the growth in [7] was 87.4%; in assay [8], 99.9%; in [9], 104%; in assay [10], 101%; in [11], 67.9%; in assay [12], 96.5%. Further, the growth is 102% in assay [13]; 87.8% in assay [14]; 93.1% in assay [15]; 79.3% in [16]; 98.7% in assay [17]; 52.8% in assay [18]. In addition, the growth was 77.1% in assay [19] and 102% in assay [20].

Turning to `CC1=C(C)C(=O)C(Nc2cccc(C(=O)OC(C)(C)C)c2)=C(Cl)C1=O`, the growth in [1] was 103%; in [2], 21.6%; in assay [3], 94.4%; in assay [4], 48.9%; in assay [5], 103%; in assay [6], 92%. The growth was 105% in assay [7]; 96.6% in [8]; 91.4% in [9]; 83.3% in assay [10]; 80.2% in [11]; 98.2% in [12]. The growth was 58.4% in assay [13]; 91.5% in assay [14]; 88.5% in assay [15]; 76.9% in [16]; 98.1% in [17]; 93.4% in assay [18]. For the same molecule, the growth was 62.6% in [19] and 104% in assay [20].

For `O=C1C(SCc2ccccc2)=C(Cl)CN1c1ccc(Cl)cc1`, the growth in [1] is 49.5%; in assay [2], 52.9%; in assay [3], 103%; in assay [4], 101%; in assay [5], 107%; in [6], 108%. Besides, the growth in [7] was 102%; in assay [8], 97.9%; in assay [9], 97.2%; in [10], 78%; in [11], 88.6%; in assay [12], 84.5%. Moreover, the growth is 103% in assay [13]; 96.9% in [14]; 86.3% in assay [15]; 107% in assay [16]; 99.3% in [17]; 93.5% in [18]. Besides, the growth is 5.82% (active) in [19] and 88.1% in assay [20].

For `CN1CCC[C@]2(C)[C@H]3CC[C@@H]4[C@@H]5[C@H]6OC[C@@]5(CCC6(C)C)CC[C@@]4(C)[C@]3(C)CC[C@H]2C1(C)C`, the growth in assay [1] was 56.2%; in [2], 4.84% (active); in assay [3] it was 89.1%; in [4], 67.3%; in assay [5], 74.5%; in assay [6] it was 103%. Moreover, the growth in [7] is 103%; in assay [8] it was 78.4%; in assay [9], 107%; in assay [10], 97.9%; in assay [11], 24.4%; in assay [12] it was 21.6%. Besides, the growth in assay [13] is 89.1%; in assay [14], 84.8%; in [15], 27.5%; in assay [16], 74.2%; in assay [17] it was 93.8%; in [18], 98.4%. Moreover, the growth is -74.5% (active) in assay [19] and 96.2% in assay [20].
